High-throughput results deposited in PubChem by National Center for Advancing Translational Sciences (NCATS).
The full list was thinned out, with hits kept by preference.
Pf Dd2 inh = blocks in vitro growth of P. falciparum Dd2; P. falciparum Dd2 growth, SYBR Green, 72 h; Potency, µM (top dose mostly 28.9 µM), inactives show top-dose activity, negative = inhibition, most hits filed as inhibitors; actives 4.3% (n = 120,000); active = well fitted inhibition curve with a large enough effect;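 note: plate controls were DMSO vehicle for no effect and reference drug for full effect; nearly all actives have a fitted effect of over 65% in size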
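Readout: SYBR Green fluorescence, 485 nm excitation, 535 nm emission, after ~16 h lysis at 37C. Before that, Dd2-infected red cells (2.5% hematocrit) grew 72 h with compound, 29 uM top final concentration.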
Numbers without * were called inactive; i = inactive; ! = not confirmed by another sample; [ ] = remark or other dose. Potency is the fitted concentration of half-maximal effect.

SMILES	Pf Dd2 inh
O=C1NCCCCCCN(C(=O)c2cnccn2)[C@H]2C[C@H](c3nc(-c4cccnc4)no3)C[C@@H]12	-22.8%
CC(=O)Nc1cccc(-c2nc(-c3c(C)noc3C)cc3cc(C)oc23)c1	-5.9%[44.1 µM]
COCCC(=O)N1CCc2c(n(CCOc3ccccc3)n(-c3ccccc3)c2=O)C1	23.2%[44.1 µM]
CC1=C[C@@H](CN(CC2CC2)CC2CC2)[C@H](C(C)C)C[C@H]1Cc1nc2ccncc2[nH]1	-1.0%[44.1 µM]
CCC1=NOC(CNC(=O)c2ccc(OC3CCN(C(=O)COC)CC3)cc2)C1 (centres undefined)	-14.8%
CC(=O)Nc1ccc(CC(=O)NCCc2noc(C3CC3)n2)cc1	52.2%
Cc1ccc(C2NC(=O)N(CC(=O)NC3CCCC3)C3=C2C(=O)OC3)cc1 (centres undefined)	-21.2%
CCOc1ccc(CC(=O)NC2CCN(c3cc(-c4ccccc4)[nH]n3)CC2)cc1	-5.0%
N#Cc1ccc(CN2CCCOCCNC(=O)CC2)cc1	-7.7%
Cc1nc(C2CC(O)C2)cc(N2CCC(OCc3cccnc3)CC2)n1 (centres undefined)	-24.1%
COCCc1nncn1C1CCN(S(=O)(=O)c2ccccc2Cl)CC1	-7.9%
CCOC(=O)c1ccc(NC(=O)Cn2nc(SC)c(S(=O)(=O)c3ccc(Cl)cc3)c2N)cc1	11.2µM*
CS(=O)(=O)NC1CCN(c2nc(-c3cccnc3)nc3c2CNC3)CC1	3.9%
COCCNC(=O)c1coc(COc2ccc3c(c2)C(c2ccc(C)cc2)N(C(=O)C2CC2)CC3)n1 (centres undefined)	i
NC(=O)N1CCCC(C(=O)NCCc2nc(-c3ccccn3)no2)C1 (centres undefined)	-2.5%
CCOc1cc(=O)n2c(c1C(=O)NCCCN1CCCc3ccccc31)CCCCC2	-19.1%
CN(Cc1nc(COc2ccccc2)no1)CC1(N2CCOCC2)CCCCC1	8.91µM*
COc1ccc(NC(=O)Cn2ccn3nc(-c4ccccc4)c(CO)c3c2=O)cc1OC	29.0%
O=C(C1CCCC1)N1Cc2ccccc2CC2(CCN(CC3CCOCC3)C2)C1 (centres undefined)	7.08µM*
O=C1NC(=NC2CCCC2)C2(CCCN([S+](=O)([O-])c3cccc(C(F)(F)F)c3)C2)N1c1cc(F)cc(F)c1 (centres undefined)	10µM*!
Cc1ccc(-n2nc(C)c([C@@H]3C=C[C@@H](N)C3)c2C)cc1Cl	i
O=C1NCCCCCN(C(=O)C2CCC2)[C@H]2CCCC[C@@H]12	25.2%
CCc1nnc(CNC(=O)c2cn(CCN3CCNCC3)nn2)s1	24.3%
Cc1nn(-c2ccccc2)c(C)c1[C@@H]1C=C[C@@H](NCc2ccc(F)cc2)C1	5.01µM*
CC(=O)c1ccc(NC(=O)c2cc3sccc3n2Cc2ccc(F)cc2)cc1	-11.8%
SMILES	Pf Dd2 inh
CC(C)C(=O)N1CCC2(CC1)CCC(O)(CN(C)C)CC2	-12.5%
COc1ccc(NC(=O)O[C@@H]2C=C[C@H](c3c(C)nn(-c4ccc(C)c(Cl)c4)c3C)C2)cc1	i
Cc1cnc(C(=O)N[C@@H]2CCC[C@@H]2C(=O)NCCCN2CCOCC2)cn1	2.8%
C=Cc1ccc(Cn2c(C)c(CNCc3cccc(Br)c3)c(C(=O)O)c2C)cc1	-17.0%
Cc1ccc(CN(C)C(C)c2cccs2)cc1 (centres undefined)	-12.8%[44.1 µM]
C[S+](=O)([O-])N1CC2(CCN(Cc3c[nH]c4ccccc34)CC2)Cc2ccccc21	11.2µM*
CCC1c2nccn2CCCN1C(=O)c1ccc2c(c1)OCO2 (centres undefined)	-20.1%
COc1ccc(CN2Cc3cc(NC(=O)c4ccc5c(c4)OCO5)ccc3OC(C)C2=O)cc1 (centres undefined)	-7.3%
Cc1ccc(CN2CCc3nc(N4CCOCC4)[nH]c(=O)c3CC2)cc1C	i[5.79 µM]
COCC(=O)NC[C@H]1CCN(Cc2ccc(C)s2)C[C@H]1N(C)C	i
C=CC[C@@H]1CC=C[C@@H](C)N1C(=O)c1cc(OC)ccc1OC1CCN(C(=O)C2CC2)CC1	-15.9%
CC1=C[C@@H](CNS(=O)(=O)c2cccc(C#N)c2)[C@H](C(C)C)C[C@H]1CC(=O)NCc1cccnc1	-4.5%
COCCC(=O)N1CC[C@H](c2nc3ccccc3o2)C1	-10.4%[44.1 µM]
CCc1nncn1C1CCN(S(=O)(=O)c2ccc(F)cc2)CC1	-11.4%
Cc1cccc(CSc2nc3cccnc3n2Cc2ccc(C(=O)NCc3cccs3)cc2)c1	i
CCN(CC)Cc1cnc2c(C(=O)NC[C@@H](C)O)cnn2c1	11.0%
O=C1c2c(nc(COc3cccc(F)c3)n2Cc2ccccc2)NCCN1CC1CC1	-3.3%[44.1 µM]
O=C1CCC2(CCN(C/C=C/c3ccccc3)CC2)CN1CCCn1ccnc1	10µM*
COCCN1CC2CN(C(=O)CCCc3ccccc3)CC(C1)O2	11.2µM*
CN(C)CCNC(=O)c1cnc2c(c1)N(C(=O)Cc1cn(C)c3ccccc13)CCC2	-18.7%[44.1 µM]
C[C@@H](NCC1CCCCC1)c1onc(-c2ccc(F)cc2)c1C(=O)O	-22.3%[44.1 µM]
Cc1cc(C)n2nc(C)c(C(=O)N[C@@H]3COCC[C@@H]3OCC3CC3)c2n1	-18.7%
O=[S+]1([O-])NCC2(CCN(Cc3ccc(F)cc3)C2)Oc2ccncc21 (centres undefined)	-18.4%
COc1ccc(-c2noc(-c3nnn(-c4ccc(C(C)C)cc4)c3C)n2)cc1OC	8.91µM*
COCCNC(=O)C1c2ccccc2C(=O)N(C2CCCC2)C12CCCC2 (centres undefined)	2.9%
SMILES	Pf Dd2 inh
Cc1cn(C)c(CC(=O)N2CCN(c3cccc(Cl)c3)CC2)c1C(=O)O	2.4%
CCC(=O)NC[C@H]1O[C@H](Cc2cc(COc3ccccc3)on2)CC[C@@H]1O	-15.2%[44.1 µM]
CCn1nccc1C(=O)N1CCC(Oc2ccccc2)C1 (centres undefined)	i
COc1ccc(CNC(=O)CCc2c(C)nc3cc(-c4ccc(OC)cc4OC)nn3c2C)cc1	11.2µM*
CCc1ccccc1NC(=O)Cn1c(-c2ccc(F)cc2)nc(C)c(CCO)c1=O	-10.8%
CCCC(=O)N1CC(=O)Nc2ccc(Cl)cc2C1c1ccccc1 (centres undefined)	-10.0%
COc1ccc(Cl)cc1C(=O)Nc1ccc(-c2nnc3n2CCCCC3)cc1	3.7%
CCc1ccc(C2=CC(c3cccc(OC)c3OC)n3c(nc4ccccc43)N2)cc1 (centres undefined)	8.91µM*
C=Cc1ccc(Cn2c(C(=O)O)c(CNCc3ccccc3)c3ccc(OC)cc32)cc1	11.2µM*
COc1cc(CNCc2c(C(=O)O)c(C)n(Cc3cccc(Cl)c3)c2C)cc(OC)c1OC	0.1%
CC(C)NC(=O)c1nc(-c2cccnc2)c2cnccn12	i
OCc1cccc(-c2ccc3ncc(Nc4ccccc4F)n3n2)c1	-5.8%[44.1 µM]
CCOc1ccccc1CN1CCN(Cc2nccn2CC)CC1CCO (centres undefined)	i
CCOc1ccc(C(=O)Nc2ccc3c(c2)OCCO3)cc1Br	12.2%
Cc1cccc(CSc2nc3cccnc3n2Cc2ccc(C(=O)NCc3ccco3)cc2)c1	-14.1%
CCN1C(=O)COC[C@@H]1[C@H](O)c1ccc(NC(=O)COc2ccccc2)cc1	-8.2%[44.1 µM]
O=C(Nc1ccsc1)N[C@H]1C[C@H]2C(=O)NC[C@@H](CCC(=O)N3CCc4ccccc43)N2C1	-18.3%
Cc1ccc(NC(=O)CSc2nc3n[nH]c(C)c3c(=N)n2-c2ccccc2C)cc1C	8.91µM*
